Holding throughout (test): NCI-60 one-dose screen, 48 h (100 = growth as untreated, 0 = no growth, -100 = all killed)
Common to all, as to conditions: 10 µM unless noted

Test [1] relates to K-562 leukemia.
Test [2] concerns MALME-3M melanoma.
Test [3] deals with MDA-MB-231 breast.
Test [4] deals with RXF 393 renal.
In test [5] the test system is SF-268 CNS.
Test [6] concerns SF-295 CNS.
Test [7] deals with SF-539 CNS.
Test [8] deals with UACC-257 melanoma.
In test [9] the test system is M14 melanoma.
The subject of test [10] is HCT-15 colon.
The test system of test [11] is HT29 colon.
The subject of test [12] is SNB-75 CNS.
In test [13] the test system is SNB-19 CNS.
Test [14] concerns U251 CNS.
For test [15], the system named is PC-3 prostate.
The test system of test [16] is SK-MEL-5 melanoma.
Test [17] has as its system UACC-62 melanoma.
The subject of test [18] is LOX IMVI melanoma.
For test [19], the system named is SK-MEL-28 melanoma.
Test [20] has as its system SK-MEL-2 melanoma.

About 83,000 compounds went through this panel and 20% of them were active in at least one assay; those are over-represented in the sample as a whole.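 A percent growth of 40 corresponds to 60% growth inhibition; 0 means no net growth; -100 means all cells died. Active threshold: below 10.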 A number with no mark means an inactive call. Active and inactive are the calls of the source.

With `Cc1ccc(C(=O)Nc2cccc(C(F)(F)F)c2)cc1Nc1nc(-c2cnccn2)nc2c1cnn2C`, the growth was 3.86% (active) in test [1]; -15.3% (active) in test [2]; 25.3% in test [3]; 78% in test [4]; 81.8% in test [5]; 79% in test [6]. In addition, the growth in test [7] was 60.6%; in test [8], 26.1%; in [9] it was 15.7%; in test [10], 81.3%; in [11] it was 32.9%; in test [12], 77.4%. The growth in test [13] was 86%; in test [14], 82.1%; in test [15] it was 90.1%; in test [16], 57.6%; in test [17], 17.9%; in test [18], 62.3%. For the same molecule, the growth in test [19] was 15.6%; in [20], -4.36% (active).

Take `OC1CCc2c(-c3ccc4ncnc(N5CCc6cc(F)c(Cl)cc65)c4c3)cncc21` (stereo unspecified): the growth is 60.9% in test [1]; 64.5% in test [2]; 40.2% in test [3]; 8.06% (active) in [4]; 43.3% in test [5]; 54% in test [6]. The growth in [7] is 53.7%; in test [8], 89.4%; in [9], 74.4%; in test [10] it was 41.1%; in [11], 65.6%; in [12], 31.7%. In addition, the growth was 57.2% in test [13]; 69.6% in test [14]; 41.3% in test [15]; 54% in test [16]; 43.5% in [17]; 54% in test [18]. The growth in test [19] was 73.6%; in test [20] it was 46.7%.

For the molecule `Cc1sc2nc(NCc3ccccc3Cl)[nH]c(=O)c2c1C`, the growth was 54.8% in test [1]; 100% in test [2]; 73% in test [3]; 94.3% in test [4]; 87.6% in test [5]; 80.2% in test [6]. Also, the growth in test [7] was 77.7%; in test [8], 106%; in test [9], 105%; in [10], 47.3%; in test [11] it was 103%; in test [12] it was 82.8%. Further, the growth was 102% in test [13]; 72.9% in test [14]; 73.9% in [15]; 72.9% in test [16]; 75.8% in [17]; 68.8% in test [18]. The growth in [19] was 98.6%; in test [20], 106%.

For `O=C(CN1CCOCC1)NNc1ncnc2ccccc12`, the growth was 0.401% (active) in [1]; -74.5% (active) in test [2]; 2.91% (active) in [3]; -39.7% (active) in test [4]; 97.4% in test [5]; 95.9% in test [6]. The growth is 82.1% in test [7]; 86.3% in [8]; 55.2% in [9]; 70.8% in [10]; 92% in test [11]; 72.7% in test [12]. Besides, the growth is 102% in test [13]; 85.3% in test [14]; 78.3% in [15]; 98.2% in [16]; 83.1% in test [17]; 9.78% (active) in [18]. In addition, the growth in test [20] was 96.3%.

`COc1cc2nc(-c3ccc(C)cc3)cc(OCCCNCC3CCCO3)c2cc1OC` (stereo unspecified): the growth in [1] was 43.6%; in test [2] it was 50%; in [3], 59.1%; in test [4], 59.6%; in [5], 79.7%; in test [6], 59.9%. In addition, the growth in test [7] is 73.7%; in [8], 17.8%; in [9], 14.3%; in test [10], 38%; in test [11], 21.3%; in test [12], 80.7%. Further, the growth is 92.1% in [13]; 66.7% in test [14]; 66.3% in test [15]; 77.7% in test [16]; 96.6% in [17]; -32.2% (active) in test [18]. For the same molecule, the growth in test [19] is 68.1%; in test [20], 112%.

For `Cn1ccnc1C(=O)/C=C/c1ccc(NC(=O)Nc2ccccc2)cc1`, the growth was 7.81% (active) in [1]; 69.6% in test [2]; -2.86% (active) in test [3]; -5.31% (active) in [4]; 3.22% (active) in test [5]; 3.79% (active) in [6]. Moreover, the growth was -29.5% (active) in test [7]; 80% in test [8]; 24.8% in test [9]; 12.4% in test [10]; 3.3% (active) in test [11]; 17.1% in [12]. Moreover, the growth is 21.8% in [13]; 2.77% (active) in test [14]; 37.8% in test [15]; 77.9% in test [16]; 38.5% in [17]; 75.1% in test [19]. For the same molecule, in test [20], the growth is 102%.

`N#Cc1c(-c2ccc(Cl)cc2)nc(SCc2ccc([N+](=O)[O-])cc2)nc1N1CCNCC1`: the growth is -32.2% (active) in test [1]; 48.4% in test [2]; -77.7% (active) in test [3]; -4.17% (active) in [4]; 35.3% in test [5]; 78.9% in [6]. The growth in [7] was -23% (active); in test [8], 43.5%; in [9], -81% (active); in [10] it was 1.91% (active); in [11] it was -71.9% (active); in [12], 28.1%. Moreover, the growth in test [13] was 51.8%; in test [14] it was -95.9% (active); in test [15] it was -1.75% (active); in test [16] it was 43.6%; in test [17] it was 12.5%; in test [18], -61.7% (active). Moreover, in test [20], the growth is -2.3% (active).

Regarding `CCN1CCN(/C(=N\c2sc(-c3ccccc3)nc2-c2ccccc2)c2ccccc2)CC1`, the growth was 32.8% in test [1]; 108% in test [2]; 79.9% in test [3]; 72.1% in test [4]; 89.2% in test [5]; 111% in [6]. Also, the growth in test [7] is 87.8%; in test [8], 80.4%; in test [9], 81.1%; in test [10] it was 38.1%; in test [11], 32.6%; in [12] it was 89.1%. The growth is 84.8% in [13]; 67.4% in test [14]; 65.8% in test [15]; 93.4% in test [16]; 55.3% in [17]; 80.1% in test [18]. In test [20], the growth is 102%.

Values taken from PubChem BioAssay (NCI).
